# Laboratory results: PubChem BioAssay AID2014 (Sanford-Burnham Center for Chemical Genomics, 2009)
# Hit rate of the full screen: of about 290,000 compounds, about 3,000 (1%) were called active. How the calls were made is not given here. Shown is part of a subset that was picked to be rich in actives.
# Target: Polyadenylate-binding protein 1 (Homo sapiens) (UniProt P11940)
# Test: PABP poly(A) RNA binding inhibitors, primary screen, biochemical, fluorescence polarization, uHTS (AID 2014);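 further: calls also rest on retests at 20 µM and on dose response follow-up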
# Settings: stronger effect = higher value
# Chain of Polyadenylate-binding protein 1 (Homo sapiens) (P11940 whole entry, looked up): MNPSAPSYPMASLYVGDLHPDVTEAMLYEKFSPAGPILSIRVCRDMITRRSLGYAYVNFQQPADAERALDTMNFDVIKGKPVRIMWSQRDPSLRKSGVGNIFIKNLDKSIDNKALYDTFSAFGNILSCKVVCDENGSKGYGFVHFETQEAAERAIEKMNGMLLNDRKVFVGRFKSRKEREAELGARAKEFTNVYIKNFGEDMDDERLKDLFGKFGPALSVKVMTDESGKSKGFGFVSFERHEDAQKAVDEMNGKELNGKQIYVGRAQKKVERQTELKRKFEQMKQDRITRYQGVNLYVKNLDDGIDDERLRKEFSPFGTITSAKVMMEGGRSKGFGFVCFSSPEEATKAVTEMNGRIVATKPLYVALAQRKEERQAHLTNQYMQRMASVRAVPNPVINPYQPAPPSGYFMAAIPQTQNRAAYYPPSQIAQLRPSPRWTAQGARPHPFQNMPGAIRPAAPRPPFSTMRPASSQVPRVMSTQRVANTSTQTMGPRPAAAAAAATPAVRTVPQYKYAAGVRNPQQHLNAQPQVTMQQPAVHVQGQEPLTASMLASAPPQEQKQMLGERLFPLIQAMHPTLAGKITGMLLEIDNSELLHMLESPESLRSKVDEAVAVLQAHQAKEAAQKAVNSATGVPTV
SMILES,inhibition (at 35 µM),"inhibition (confirmation repeats, at 20 µM)"
Cc1cccc(C(=O)N2CCCC(Nc3ccc(C(C)C)cc3)C2)n1 (centres undefined),6.3% (inactive),–
COc1cc(/C=C/C(=O)N2CCc3ccccc3C2)cc(OC)c1OC,2.6% (inactive),–
O=C(O)c1ccc(-n2nc(-c3ccccc3)c3ccccc3c2=O)cc1,8.1% (inactive),–
COc1ccccc1CN1CC(C(=O)NCCc2cn[nH]c2)CCC1=O (centres undefined),27% (inactive),–
O=C(COC(=O)C12CC3CC(CC(C3)C1)C2)NCc1ccco1,26% (active),62.4%
Cc1ccc(C(C[N+](=O)[O-])c2c(C)cc3ccccn23)cc1 (centres undefined),-2.2% (active),72.2%
O=C(CCCN1C(=O)/C(=C\c2ccco2)SC1=S)Nc1cccc2ccccc12,4.3% (inactive),-3.6%
Cc1ccc(C(=O)O)cc1-c1ccc(/C=C2\SC(=O)N(CC(=O)Nc3ccc4c(c3)OCO4)C2=O)o1,62.5% (active),–
O=[N+]([O-])c1cc(Cl)cc(/C=N/NC(=S)Nc2cc(S(=O)(=O)N3CCOCC3)ccc2Cl)c1O,70.2% (active),–
O=C(CSc1ncn[nH]1)N/N=C/c1ccc(F)cc1,-7.9% (inactive),–
C[C@H]1[C@H]2c3nc4ccccc4n3C[C@H]1ON2C1CCCCC1,-0.1% (inactive),–
CC(=O)N1c2ccc(S(=O)(=O)NCCC(=O)N(C)C3CCCCC3)cc2CC1C (centres undefined),3.5% (inactive),–
COc1cccc(NC(=O)CSc2nnc(Cc3ccc(OC)c(OC)c3)o2)c1,14.4% (inactive),–
COc1ccc(-c2cc(C(=O)N(C)Cc3ccc(OC)c(OC)c3OC)c3ccccc3n2)cc1OC,48% (inactive),–
CCCc1ccc(OCCNC(=O)c2ccccc2Br)cc1,1.2% (inactive),–
CCOc1ccc(NC(=O)c2cccc3c2C(=O)N(CC2CCCO2)C3)cc1 (centres undefined),-7.6% (inactive),–
COc1ccc(Nc2cc(Cl)ccc2C(=O)O)cn1,72.3% (active),106%
Cc1ccc(-c2nc(-c3ccncc3)no2)c(C)c1,9.6% (inactive),–
CCc1nnc(NC(=O)Cc2cccs2)s1,10.4% (inactive),–
CC(=O)OCc1cc2cc(C)ccc2[nH]c1=O,9.2% (inactive),–
Cc1cc(C)c2c(-c3ccc(F)cc3)c(C#N)c(=O)n(C)c2n1,-5.1% (inactive),–
COC(=O)C1(C)NC(c2ccc(F)cc2)C2C(=O)N(c3ccccc3)C(=O)C21 (centres undefined),10.8% (inactive),–
O=C(Nc1ncc2c(n1)-c1ccccc1OC2)c1ccc(Cl)cc1,4.5% (inactive),–
Cc1ccc(S(=O)(=O)NC(=O)c2cccc(C)c2)cc1,4.3% (inactive),–

SMILES,inhibition (at 35 µM),"inhibition (confirmation repeats, at 20 µM)"
Cc1cccc2[nH]c(CN(C)C(=O)C3CCC(=O)N(CCc4ccccc4)C3)nc12 (centres undefined),-4.2% (inactive),–
CC1CCCN(CCCNC(=O)CN2C(=O)COc3ccc(S(=O)(=O)N4CCOCC4)cc32)C1 (centres undefined),2.3% (inactive),–
c1coc(-c2nc3nc4ccccc4n3nc2-c2ccco2)c1,63.7% (active),–
O=C(N/N=C/c1ccc(OCc2ccccc2)cc1)c1ccc(O)cc1,-15.7% (inactive),–
CC(C)c1ccc(C(=O)NCCCc2ccccc2)cc1,-0.9% (inactive),–
CN(C(=O)c1c(Cl)cnn1C)C12CC3CC(CC(C3)C1)C2,86.8% (active),75%
CCOCc1nnc(NC(=O)CCS(=O)(=O)Cc2ccccc2)s1,-0.4% (inactive),–
O=C(OCc1cc(Cl)ccc1OC(F)F)c1cccnc1,16.1% (active),81.2%
C[C@@H]1CC[C@@]2(OC1)O[C@H]1C[C@H]3[C@@H]4CC=C5C[C@@H](O)[C@H](O)C[C@]5(C)C4CC[C@]3(C)[C@H]1[C@@H]2C (some centres undefined),7.2% (inactive),–
C/C(=C\c1ccco1)C1Nc2cccc3cccc(c23)N1,116% (active),–
Cc1ccc(C2Nc3cccc4cccc(c34)N2)cc1,39.9% (inactive),–
CS(=O)(=O)N1CCN=C1SCc1ccc(F)cc1,0.3% (inactive),–
COc1cccc(C(=O)N/N=C(\C)c2cccc(NC(=O)c3ccc(F)cc3)c2)c1OC,-0.8% (inactive),–
COC(=O)c1ccc(N2CCOCC2)c(NC(=O)c2ccc3c(c2)OCCO3)c1,4.7% (inactive),–
CS(=O)(=O)C1=NN2C(=N)/C(=C\c3ccc(OCCOc4ccccc4)cc3)C(=O)N=C2S1,16.8% (inactive),–
COCCn1c(SCC(=O)Nc2nc(C)cs2)nnc1C(C)C,2.9% (inactive),–
Nc1nnn(CC(=O)N/N=C/c2ccc(O)cc2)n1,15.3% (inactive),–
O=C1CCCC2=C1C(c1cccs1)CC(=O)N2c1ccc(F)cc1 (centres undefined),-1.2% (inactive),–
C/C(=N\Nc1nncc2ccccc12)c1ccc(Cl)c([N+](=O)[O-])c1,2% (inactive),–
CS(=O)(=O)c1sc2nc(-c3ccccc3)cc(-c3ccccc3)c2c1N,117% (active),–
COc1ccc(Cc2nnc(SCC(=O)Nc3ccc(C)c(C)c3)o2)cc1OC,-6.8% (inactive),–
Cc1cccn2c(=O)c3cc(C(=O)NCC4CCCO4)c(=N)n(Cc4ccc(F)cc4)c3nc12 (centres undefined),-1% (inactive),–
N#Cc1cccc(CN2CCC(=O)N([C@H](CO)c3ccccc3)CC2)c1,5.7% (inactive),–
CN1/C(=C\C(=O)c2oc3ccccc3c2N)C(C)(C)c2ccccc21,15.4% (inactive),–

SMILES,inhibition (at 35 µM),"inhibition (confirmation repeats, at 20 µM)"
COc1cc(/C=C(/NC(=O)c2ccccc2)C(=O)Nc2cccc(O)c2)c([N+](=O)[O-])cc1OC,-0.9% (inactive),–
Cc1nnc(N(Cc2ccco2)C(=O)c2ccno2)s1,68.4% (active),–
O=C(CCc1c[nH]c2ccccc12)NCCOc1ccccc1,3.3% (inactive),–
O=C(CCN1C(=O)[C@@H]2Cc3ccccc3CN2C1=O)NCCc1ccccc1,58.8% (active),–
Cc1nc(SCC(=O)NC2CCCC2)[nH]c(=O)c1C,3.8% (inactive),–
COc1ccc(-c2cc(C(=O)N3CCN(Cc4ccc5c(c4)OCO5)CC3)on2)cc1OC,6.7% (inactive),–
Cc1cc(C)nc(N/N=C/c2ccncc2)n1,2% (inactive),–
S=C(NCCc1ccccc1)N1CCn2cccc2C1c1ccncc1 (centres undefined),6.4% (inactive),–
Cc1ccc(C)c(C(C)NC(=O)C2CCCO2)c1 (centres undefined),102% (active),–
Cn1cccc1/C=C1\SC(=O)N(CC(=O)Nc2ccc(F)cc2)C1=O,2.5% (inactive),–
N#CC1=C(N)C(C#N)(C#N)[C@H](c2ccsc2)[C@H]2COCC=C12,111% (inactive),0%
CCOC(=O)CC1COCCN1C(=O)c1cc(COc2ccc(F)c(F)c2)on1 (centres undefined),1.8% (inactive),–
N#CC1=C(N)Oc2c(sc3ccccc23)C1c1ccco1 (centres undefined),86.3% (active),–
Cc1ccc(CCC(=O)Nc2ncc(Cc3cc(Cl)ccc3Cl)s2)o1,29.5% (inactive),–
Nc1ccc(S(=O)(=O)NC(=O)c2ccccc2)cc1,50.5% (active),72.5%
O=C(CC(=O)Nc1ccc(Cl)c(Cl)c1)N/N=C/c1ccc(O)cc1,51.1% (active),59.9%
CCOCCc1nn2c(=O)cc(CSCC(=O)Nc3cccc(C)c3C)nc2s1,8.3% (inactive),–
Cc1ccc(N2NC(=O)/C(=C/C=C/c3ccco3)C2=O)cc1C,12.2% (inactive),–
c1ccc(CCC2=NCCn3cccc32)cc1,67.5% (active),–
O=c1[nH]c(=S)[nH]c2[nH]c(=S)[nH]c12,91.1% (active),–
COc1ccc(O)c(C(=O)c2cnc3c(c2)c(-c2ccc(F)cc2)c(C#N)c(=O)n3C)c1,7.5% (inactive),–
CC1=C(C(=O)Nc2ccccc2)C(c2ccco2)C(C#N)=C(SCC(N)=O)N1 (centres undefined),7.1% (inactive),–
Cc1ccc(C2SCC(=O)N2c2ccccc2)cc1 (centres undefined),-0.7% (inactive),–
Nc1nc(SCC(=O)Nc2cc(C(F)(F)F)ccc2Cl)[nH]c(=O)c1NC(=O)c1ccco1,2.8% (inactive),–

SMILES,inhibition (at 35 µM),"inhibition (confirmation repeats, at 20 µM)"
CC1CCN(C(=O)c2ccc3c(=O)n4c(nc3c2)CCCCC4)CC1,3.8% (inactive),–
COc1ccccc1N(CC(=O)NC1CCCC1)C(=O)C1(C)CC(=O)N=C2C=CC(C)=CN21 (centres undefined),4.1% (inactive),–
Cc1cccc(C)c1N1C(=O)CN(Cc2ccccc2)C1=S,8.2% (inactive),–
Cc1cc2ccccn2c1C(=O)c1cccc(F)c1,2.5% (inactive),–
CCOc1cc(/C=N/Nc2cc(C)nc3ccc(C)cc23)ccc1O,-6.9% (inactive),–
Cc1ccsc1-c1cc(C(=O)O)c2c(ccc3ccccc32)n1,20.2% (inactive),–
O=C(NCCCc1ccccc1)c1cc(COc2c(F)cccc2F)on1,-3.7% (inactive),–
COc1ccc(N2CCN(C(=O)Cn3cnc4sc(C)c(S(=O)(=O)N5CCOCC5)c4c3=O)CC2)cc1,-2.8% (inactive),–
CC1(C(=O)NCCc2c[nH]c3ccccc23)C=CC2(CCCCC2)N1C(=O)c1ccccc1 (centres undefined),4.3% (inactive),–
Cn1cc(CNC(=O)c2ccc(OC3CCN(Cc4ccccn4)CC3)cc2)cn1,9.6% (inactive),–
CCOC(=O)c1c(C)[nH]c2c1-c1ccccc1C(=O)C2=O,-3.9% (inactive),–
CC(=O)c1cnc(SCCN2C(=O)c3ccccc3C2=O)nc1C,-5.5% (inactive),–
CCOC(=O)C1=C(C)NC(=S)NC1c1cccs1 (centres undefined),3.2% (inactive),–
COC(=O)c1sccc1NC(=O)c1ccc(Cl)cc1,4.7% (inactive),–
COc1ccc(N2C(=O)C3CCCN3C2c2cccc(OC)c2)cc1 (centres undefined),-1.1% (inactive),–
Cc1c(CCC(=O)O)c(=O)oc2cc3occ(-c4ccccc4)c3cc12,32.6% (inactive),–
CCn1c(=O)c2ccccc2n(CC(=O)N2CCCc3ccccc32)c1=O,-1.4% (inactive),–
O=C(c1cccs1)N(C(=O)c1cccs1)c1ccccn1,0.2% (inactive),–
CC(=O)c1ccccc1OCc1ccc(C(=O)c2ccccc2)cc1,0.6% (inactive),–
CC1=NN(C(N)=S)C(=O)C1N=Nc1cc(Cl)ccc1Cl (centres undefined),11.1% (inactive),–
N/C(=N\OS(=O)(=O)c1cccc([N+](=O)[O-])c1)c1ccncc1,-9.3% (active),74.6%
COc1cc(NC(=O)c2ccc(-c3csc(C)n3)cc2)c(OC)cc1Cl,7.9% (inactive),–
